Results reported in PubChem BioAssay.
Active and inactive are the calls of the source.

Legend:
[1] = optical density shifts of acrAB sulA E. coli – strain DRC41, OD650, 48 h, E. coli filamentation inducer project, primary screen (AID 1152); conditions: higher = more signal, called active from +8 up or from −8 down;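 further: E. coli MC1000 strain DRC41 lacking acrAB efflux pump and sulA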
[2] = probe aLefty1 binding on compound microarray – biochemical, small-molecule microarray, 635/667 nm fluorescence, primary screen (AID 1153); conditions: higher = more signal;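 further: score merges spot fluorescence with signal-to-noise ratio from the scanned slide images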
[3] = plasmodial surface anion channel blockers, osmotic lysis – cell-based, P. falciparum Indochina, OD700, 1 h, primary screen (AID 1154); conditions: P. falciparum Indochina infected RBC osmotic lysis, higher = more signal, called active from +8 up or from −8 down
[4] = plasmodial surface anion channel blockers, osmotic lysis – cell-based, P. falciparum Indochina, OD700, 2 h, primary screen (AID 1155);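 further: lysis reports solute entry through the parasite surface anion channel PSAC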; conditions: P. falciparum Indochina infected erythrocytes, higher = more signal, called active from +8 up or from −8 down
[5] = changes in parasitized red cell lysis, either direction – P. falciparum Indochina, OD700, 3 h, PSAC antagonist project, primary screen (AID 1156); conditions: P. falciparum-infected erythrocytes, osmotic lysis, higher = more signal, called active from +8 up or from −8 down
[6] = plasmodial surface anion channel blockers, osmotic lysis – cell-based, P. falciparum Indochina, OD700, 18 h, primary screen (AID 1157); conditions: P. falciparum Indochina infected erythrocytes, osmotic lysis OD700, 18 h; higher = more signal, called active from +8 up or from −8 down
[7] = S6 kinase pathway phospho-S6 level changes – cell-based, A549, cytoblot, luminescence, serum-stimulated, primary screen (AID 1158); conditions: 5 h, higher = more signal;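 further: serum-stimulated A549 lung adenocarcinoma cells; signal is phosphorylated S6 detected by cytoblot immunostaining with HRP secondary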
[8] = molecular target: NADPH oxidase 2 (Homo sapiens) (UniProt P04839); test: compounds shifting NOX2 Amplex Red fluorescence – cell-based, HEK293-NOX2, PMA-stimulated, NOX inhibitor project, primary screen (AID 1159); conditions: 45 min, higher = more signal, called active from +8 up or from −8 down; further: test concentration not given here
Chain of NADPH oxidase 2 (Homo sapiens) (P04839 whole entry, looked up): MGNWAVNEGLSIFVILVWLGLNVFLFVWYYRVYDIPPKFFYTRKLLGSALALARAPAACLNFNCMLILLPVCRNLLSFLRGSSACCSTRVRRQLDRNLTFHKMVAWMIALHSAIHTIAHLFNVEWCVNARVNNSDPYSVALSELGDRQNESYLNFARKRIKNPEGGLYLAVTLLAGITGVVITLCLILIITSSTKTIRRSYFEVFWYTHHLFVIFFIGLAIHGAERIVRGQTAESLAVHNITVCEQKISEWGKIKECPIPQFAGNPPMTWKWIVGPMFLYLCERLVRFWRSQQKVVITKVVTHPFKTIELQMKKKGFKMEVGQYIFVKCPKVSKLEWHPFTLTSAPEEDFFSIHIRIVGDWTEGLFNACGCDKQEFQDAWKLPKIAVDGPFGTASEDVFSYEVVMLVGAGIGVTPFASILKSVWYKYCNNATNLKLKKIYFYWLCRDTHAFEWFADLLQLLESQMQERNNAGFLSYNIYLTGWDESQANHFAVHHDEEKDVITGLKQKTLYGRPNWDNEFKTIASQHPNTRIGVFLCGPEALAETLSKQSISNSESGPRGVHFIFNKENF

[9] = molecular target: NADPH oxidase 4 (Homo sapiens) (UniProt Q9NPH5); test: compounds shifting NOX4 Amplex Red fluorescence – cell-based, HEK293-NOX4, tetracycline-induced, NOX inhibitor project, primary screen (AID 1160); conditions: HEK293-NOX4, Amplex Red H2O2 fluorescence, 45 min; higher = more signal, called active from +8 up or from −8 down
Chain of NADPH oxidase 4 (Homo sapiens) (Q9NPH5 whole entry, looked up): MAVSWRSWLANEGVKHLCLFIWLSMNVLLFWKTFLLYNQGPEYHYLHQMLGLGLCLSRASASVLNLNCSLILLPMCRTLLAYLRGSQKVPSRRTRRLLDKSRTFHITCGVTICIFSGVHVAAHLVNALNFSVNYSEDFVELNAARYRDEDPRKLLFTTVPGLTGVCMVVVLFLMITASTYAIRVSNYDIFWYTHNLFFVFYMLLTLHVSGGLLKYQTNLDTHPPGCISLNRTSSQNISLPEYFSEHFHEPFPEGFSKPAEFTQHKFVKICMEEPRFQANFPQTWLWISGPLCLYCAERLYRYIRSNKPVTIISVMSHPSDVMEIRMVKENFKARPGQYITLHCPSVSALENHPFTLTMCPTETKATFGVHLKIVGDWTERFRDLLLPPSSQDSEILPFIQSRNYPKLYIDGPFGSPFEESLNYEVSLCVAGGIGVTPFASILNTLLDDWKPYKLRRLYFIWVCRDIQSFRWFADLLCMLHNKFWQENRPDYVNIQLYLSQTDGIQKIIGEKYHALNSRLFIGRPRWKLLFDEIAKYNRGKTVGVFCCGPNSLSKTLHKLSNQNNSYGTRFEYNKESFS

[10] = molecular target: NADPH oxidase 5 (Homo sapiens) (UniProt Q96PH1); test: compounds shifting NOX5 Amplex Red fluorescence – cell-based, HEK293-NOX5, NOX inhibitor project, primary screen (AID 1161); conditions: HEK293-NOX5, ionomycin, 45 min, higher = more signal
Chain of NADPH oxidase 5 (Homo sapiens) (Q96PH1 whole entry, looked up): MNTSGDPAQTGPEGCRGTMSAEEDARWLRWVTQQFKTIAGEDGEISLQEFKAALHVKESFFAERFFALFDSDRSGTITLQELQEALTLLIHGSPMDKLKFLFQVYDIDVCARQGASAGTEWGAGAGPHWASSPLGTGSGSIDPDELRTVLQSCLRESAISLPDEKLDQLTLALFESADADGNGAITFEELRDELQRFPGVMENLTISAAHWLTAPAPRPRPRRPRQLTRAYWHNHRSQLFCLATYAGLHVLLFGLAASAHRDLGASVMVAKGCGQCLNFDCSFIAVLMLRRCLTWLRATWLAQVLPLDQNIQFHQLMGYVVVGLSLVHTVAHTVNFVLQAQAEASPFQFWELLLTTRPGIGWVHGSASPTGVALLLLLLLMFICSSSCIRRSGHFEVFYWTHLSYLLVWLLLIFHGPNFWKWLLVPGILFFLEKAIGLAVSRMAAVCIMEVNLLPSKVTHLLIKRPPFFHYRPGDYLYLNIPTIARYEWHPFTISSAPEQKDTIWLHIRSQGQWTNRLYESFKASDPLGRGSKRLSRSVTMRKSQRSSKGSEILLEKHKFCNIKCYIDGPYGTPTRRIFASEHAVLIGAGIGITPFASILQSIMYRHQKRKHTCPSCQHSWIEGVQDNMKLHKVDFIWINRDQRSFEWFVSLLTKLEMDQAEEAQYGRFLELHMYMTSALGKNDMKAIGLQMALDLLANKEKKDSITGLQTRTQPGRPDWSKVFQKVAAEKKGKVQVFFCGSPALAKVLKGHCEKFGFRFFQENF

| Compound | z-score [1] | composite z-score [2] | z-score [3] | z-score [4] | z-score [5] | z-score [6] | z-score [7] | z-score [8] | z-score [9] | z-score [10] |
| --- | --- | --- | --- | --- | --- | --- | --- | --- | --- | --- |
| CCOC(=O)C=C1C[C@@H](c2cccc([N+](=O)[O-])c2)O[C@@H](c2cccc([N+](=O)[O-])c2)O1 | -0.546 (inactive) | 1.21 | 1.65 (inactive) | 1.11 (inactive) | -0.481 (inactive) | 0.66 (inactive) | -0.125 | 0.325 (inactive) | 0.481 (inactive) | 1.28 |
| COCCCNC(=O)[C@]1(Cc2ccccc2N=[N+]=[N-])N=C(c2ccc(OCCCO)cc2)O[C@@H]1c1ccccc1 | -0.112 (inactive) | 0.749 | 28.8 (active) | 22.5 (active) | 2.38 (inactive) | 3.2 (inactive) | 0.008 | -2.28 (inactive) | 0.471 (inactive) | 0.124 |
| COc1ccc([Si](C)(C)[C@H]2[C@H](CC(=O)N(CCO)Cc3ccccc3)O[C@@]3(C(=O)N(Cc4ccc(N5C(=O)c6cccc7cccc5c67)cc4)c4ccccc43)[C@@H]2C)cc1 | -0.263 (inactive) | 0.542 | 15.2 (active) | 3.52 (inactive) | 1.24 (inactive) | 1.48 (inactive) | 0.294 | 1.52 (inactive) | 0.695 (inactive) | 2.88 |
| N#Cc1ccc(NN2C(C(O)c3ccc(B(O)O)cc3)C=CC3CN(c4ccccc4)C(=O)C32)cc1 (stereo not given) | 1.18 (inactive) | 0.521 | 24.4 (active) | 10.6 (active) | 3.76 (inactive) | 2.54 (inactive) | -0.882 | -2.63 (inactive) | -6.25 (inactive) | -4.31 |
| Cc1ccc(S[C@]2(C(=O)NC3CC3)CC(=O)N(C3Cc4ccccc4C3)[C@@H]2c2ccc(CO)cc2I)cc1 | 0.933 (inactive) | 0.227 | 5.18 (inactive) | 0.943 (inactive) | 0.202 (inactive) | 0.254 (inactive) | -0.256 | 1.94 (inactive) | -2.66 (inactive) | 1.41 |
| COCCOC(=O)N1C(=O)[C@@]2(c3cc(C#CC4=CCCCC4)ccc31)[C@H](C(=O)N1CCCCCCC1)[C@H]1C(=O)O[C@H](c3ccccc3)[C@H](c3ccccc3)N1[C@@H]2c1ccccc1OCCO | 0.857 (inactive) | 1.11 | 0.951 (inactive) | 1.01 (inactive) | -0.249 (inactive) | 0.413 (inactive) | 0.526 | -0.129 (inactive) | 0.322 (inactive) | 0.0795 |
| C=CCNC(=O)[C@H]1[C@@H]2C(=O)O[C@@H](c3ccccc3)[C@@H](c3ccccc3)N2[C@@H](c2ccc(O)cc2)[C@]12C(=O)Nc1ccccc12 | 1.58 (inactive) | -0.191 | 2.59 (inactive) | 0.301 (inactive) | -0.458 (inactive) | 0.393 (inactive) | 0.288 | 0.0548 (inactive) | -0.789 (inactive) | 1.04 |
| CC1CC/C=C\[C@H]2OC34C=CCN(CCN5CCOCC5)C(=O)[C@H]3N(C(CO)C(C)C)C(=O)[C@@H]4C2C(=O)O1 (stereo not given in full) | -0.481 (inactive) | -0.247 | 1.94 (inactive) | -0.184 (inactive) | 0.927 (inactive) | 0.233 (inactive) | -0.69 | 1.13 (inactive) | -0.728 (inactive) | 1.91 |
